# p47phox inh = p47phox/p22phox peptide binding inhibitors, primary screen, biochemical, uHTS, NADPH oxidase regulatory subunit. fluorescence polarization, 2 h. inhibition, % at 24.7 µM. AID 1274, 2008. actives 0.53% (n = 220,000);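 further: 0% = p47phox with labelled peptide and 100% = labelled peptide alone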
# Mcl1-Bid inh = Mcl-1/Bid binding inhibitors, primary screen, biochemical, TR-FRET, 1536-well. TR-FRET Mcl-1/Bid-Dy647 peptide binding. Induced myeloid leukemia cell differentiation protein Mcl-1 (Homo sapiens), Q07820. actives 0.97% (n = 220,000). inhibition, % at 21.7 µM;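 active means compounds that cut the binding signal by more than half at the single screening dose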;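 further: His-tagged Mcl-1 with europium anti-His antibody binding Bid BH3 peptide; 0% = Mcl-1 plus peptide wells and 100% = peptide-only wells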
# Target sequence (Q07820 whole entry, looked up): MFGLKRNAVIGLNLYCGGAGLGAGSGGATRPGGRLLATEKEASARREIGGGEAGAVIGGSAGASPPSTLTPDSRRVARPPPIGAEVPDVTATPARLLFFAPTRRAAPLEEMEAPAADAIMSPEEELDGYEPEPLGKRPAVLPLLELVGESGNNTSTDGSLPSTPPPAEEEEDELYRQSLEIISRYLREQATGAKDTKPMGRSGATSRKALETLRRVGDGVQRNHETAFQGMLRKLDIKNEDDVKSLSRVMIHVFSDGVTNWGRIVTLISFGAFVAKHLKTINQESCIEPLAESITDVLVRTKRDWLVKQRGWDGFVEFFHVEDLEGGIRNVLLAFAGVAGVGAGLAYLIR
# eIF4E 4G PPI = eIF4E–eIF4G protein interaction inhibitors, primary screen, biochemical, uHTS, TR-FRET, eIF4GI fragment; actives 0.37% (n = 220,000); inhibition, % at 21.7 µM; TR-FRET eIF4E-eIF4GI(517-606) binding, 2 h;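 further: 0% = full FRET control wells and 100% = background wells lacking eIF4GI fragment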
# 14-3-3 Bad PPI = inhibitors of 14-3-3 zeta/Bad binding, primary screen, biochemical, TR-FRET, bovine 14-3-3 zeta; TR-FRET 14-3-3zeta/Dy647-pBad peptide displacement, 1 h; inhibition, % at 21.7 µM; actives 0.71% (n = 220,000); AID 781, 2007;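 active means inhibition above about 70%, limit read from the data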;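 further: 0% = full 14-3-3 plus peptide FRET controls and 100% = background without 14-3-3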
# Target sequence (P63103 whole entry, looked up): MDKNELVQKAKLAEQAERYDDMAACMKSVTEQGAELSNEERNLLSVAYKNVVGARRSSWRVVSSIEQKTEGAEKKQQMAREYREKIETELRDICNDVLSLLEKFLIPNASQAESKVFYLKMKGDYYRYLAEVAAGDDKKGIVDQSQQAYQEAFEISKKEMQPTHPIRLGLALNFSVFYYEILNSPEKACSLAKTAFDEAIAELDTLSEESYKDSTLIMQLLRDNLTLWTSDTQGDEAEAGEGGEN
# Bim-Mcl-1 = inhibitors of Bim peptide binding to Mcl-1, primary screen, biochemical, bead-based flow cytometry, multiplex. Bim peptide-Mcl-1 binding. Induced myeloid leukemia cell differentiation protein Mcl-1 (Homo sapiens), Q07820. actives 0.1% (n = 190,000). inhibition, % at 10 µM; in the data active means inhibition above about 40%;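 further: 0% = no compound tracer wells and 100% = peptide blocker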
# Mcl1 Noxa PPI = Mcl-1/Noxa binding inhibitors, primary screen, biochemical, TR-FRET, 1536-well. TR-FRET Mcl-1/Noxa peptide binding, 2 h. inhibition, % at 21.7 µM. actives 1.5% (n = 220,000). AID 1022, 2008;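 active means compounds that cut the protein-peptide binding signal by more than 50% relative to plate controls in a single-dose test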;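 further: His-tagged Mcl-1 with rhodamine Noxa BH3 peptide and terbium anti-His antibody; 0% = Mcl-1 plus Noxa peptide wells and 100% = peptide-only wells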
# * = called active by the depositor; . = not tested or not shown; [ ] = another dose, or the depositor's remark. An excerpt weighted towards active compounds, which were near 3.4% of everything screened.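 How the source made its calls, unless noted: active means inhibition above about 30% (limit read from the data); inactive means the rest.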
SMILES,p47phox inh,Mcl1-Bid inh,eIF4E 4G PPI,14-3-3 Bad PPI,Bim-Mcl-1,Mcl1 Noxa PPI
CCOC(=O)C(NCCCO)c1ccccc1 (stereo not given),-1,3,1,24,-1,3
COc1ccc(N/C(=N\c2nc(C)cc(C)n2)NC(=O)C(C)C)cc1OC,-5,-17,-1,76*,1,9
COc1ccc(NC2CCN(C3CC(=O)N(c4ccc(F)c(Cl)c4)C3=O)CC2)cc1 (stereo not given),0,-38,9,2,-3,56*
CCN(CC)S(=O)(=O)c1ccc(C(=O)Oc2coc(CSc3nc(C)cc(C)n3)cc2=O)cc1,-2,-3,1,-6,1,70*
O=C(O)c1ccccc1C(=O)NCC(O)COc1ccc(Cl)cc1 (stereo not given),-12,-13,1,1,.,-8
Cc1onc(-c2c(F)cccc2Cl)c1C(=O)Nc1cccc(S(=O)(=O)NCc2ccco2)c1,-21,-13,1,-16,-1,5
COc1ccc(N2CCN(C(=O)Cn3c(=O)[nH]c4ccccc4c3=O)CC2)cc1,-6,-25,2,7,0,21
N=C1/C(=C\c2ccc(-c3ccc(C(=O)O)cc3)o2)C(=O)N=C2SC=C(c3ccccc3)N12,-39,96*,65*,80*,.,117*
COCCN(CCOC)C(=O)COC(=O)c1ccc(Cl)c(S(=O)(=O)N(C)c2ccccc2)c1,-1,-19,0,-28,0,13
O=C(N/N=C/c1cccnc1)c1cc2ccccc2o1,9,-13,5,-9,-4,-2
CCSC1=N/C(=C\C=C2/Oc3ccccc3N2CC)C(=O)S1,-54,-27,-4,-1,.,26
Cc1noc(C)c1COc1ccc(C(=O)OCC(=O)Nc2cccc(S(=O)(=O)N3CCOCC3)c2)cc1,-9,-5,6,1,-3,11
CSc1cccc(NC(=S)NCCCN2CCN(c3ccc(F)cc3)CC2)c1,-6,-61,3,0,-3,15
COC(=O)c1ccc(COc2ccc(/C=N/Nc3cccc(C(=O)O)c3)cc2)cc1,3,-16,5,12,.,37
Cc1ccc(C2NC(=NCc3ccccc3)Nc3nc(C)cc(=O)n32)cc1 (stereo not given),-9,-13,1,1,.,-5
O=C(c1cc(=O)c2ccccc2o1)N1CCN(c2cccc(Cl)c2)CC1,-6,-8,1,-2,2,8
Cc1cc(=O)oc2cc(OCc3ccc(C(=O)OCC(=O)Nc4ccc(N(C)C)cc4)cc3)ccc12,11,92*,16,79*,0,96*
CCOC(=O)CNC(=O)c1ccc(OCC(F)(F)F)cc1,-6,10,0,-2,1,-3
COc1ccc(/C=N/NC(=O)CN(C2=NS(=O)(=O)c3ccccc32)c2ccccc2)cc1,31*,42,5,9,-2,24
C#CCOCCOCCOCCNc1nc(N2CCN(C(=O)C(Cc3cc4ccccc4[nH]3)n3cc(C(N)C(C)CC)nn3)CC2)nc(N2CCN(C(=O)C(Cc3cc4ccccc4[nH]3)n3cc(C(N)C(C)CC)nn3)CC2)n1 (stereo not given),67*,38,0,25,0,35
C/C(=N/NC(=O)CN1CCN(Cc2ccccc2Cl)CC1)c1cccnc1,4,0,-1,5,.,11
S=c1[nH]nc(C2CCCCC2)o1,-2,-23,0,2,-3,38
Cc1ccc(NC(=O)CC2C(=O)NCCN2C(=S)Nc2ccccc2)c(C)c1 (stereo not given),-7,-79,3,75*,-1,0
CC(C)CCN1CCN(C2CCN(c3ccccc3)CC2)CC1CCO (stereo not given),-8,-26,-2,-16,-3,14
CCC1Oc2ccc(C)cc2N(CC(=O)N(Cc2cccnc2)Cc2ccc(C)o2)C1=O (stereo not given),5,71*,1,3,1,64*
SMILES,p47phox inh,Mcl1-Bid inh,eIF4E 4G PPI,14-3-3 Bad PPI,Bim-Mcl-1,Mcl1 Noxa PPI
Cc1ccccc1CSc1nnc(NC(=O)Cc2cccs2)s1,-16,20,10,-3,-3,66*
O=C(N/N=C/c1cccc([N+](=O)[O-])c1)c1cccs1,-9,7,4,5,71*,16
COCCN1C(=O)/C(=C/c2ccc(OCc3ccc(C(=O)O)cc3)c(OC)c2)SC1=Nc1ccccc1,-49,-57,8,-2,-1,64*
O=C(NCC1CCCO1)C1CCCN1C(=O)Nc1ccc(Cl)cc1 (stereo not given),-3,-26,3,-6,3,-7
O=[N+]([O-])c1ccc2[nH]nc(-c3ccccc3)c2c1,-10,0,5,-4,44*,23
CCOc1cc(/C=C2/NC(=O)N(CC(=O)Nc3cccc(C)c3)C2=O)ccc1OCC(N)=O,-11,3,4,20,1,59*
Cc1ccc2cc(C(=O)O)c(C)nc2c1,8,34,-11,79*,-5,29
c1ccc(Cn2cc(CNc3ccccc3)nn2)cc1,-6,-140,-2,-1,.,9
O=[N+]([O-])c1cccc(-c2cn3nc(-c4ccccc4)c(-c4ccccc4)nc3n2)c1,-17,-8,0,-4,.,-7
O=C(NCCN1CCOCC1)c1nn2c(c1Cl)NC(c1ccccc1)CC2C(F)(F)F (stereo not given),-21,-11,45*,3,-2,3
COC(=O)c1ccc2c(=O)n(Cc3ccco3)c(SCC(=O)Nc3ccccc3Cl)nc2c1,46*,-15,-30,11,2,-11
Cc1ccc(C)c(N2CCN(c3ccc(N4C(=O)COCC4=O)cc3[N+](=O)[O-])CC2)c1,-10,-5,-5,-5,-3,9
COCCn1c(C)cc(C2=NNC(=NC3CC3)SC2)c1C,-5,-55,-1,-9,3,32
Cc1ccc(-c2nc(CN(Cc3c(C)nn(C)c3C)C(C)C)c(C)o2)o1,-6,-57,0,-4,0,-1
COc1ccc(/C=C/C(=O)Oc2cccc(/C=N/NC(=O)Cc3ccc(Br)cc3)c2)cc1,-8,-16,-13,0,.,-10
CC1CCN(C(c2cccs2)c2nnnn2Cc2ccccc2)CC1 (stereo not given),-1,20,11,79*,-1,11
Cc1ccc(C(=O)NNC(=O)CSc2nnc3c(n2)[nH]c2ccc(F)cc23)cc1,0,80*,-19,36,8,53*
COc1ccccc1CN1CCN(C(=O)c2ccncc2)CC1,2,41,63*,83*,0,21
CSc1nc(C)cc(OCC(=O)n2nc(C)cc2C)n1,-1,99*,-4,-3,1,9

# Source: PubChem (several laboratories)
